Results reported in PubChem BioAssay AID743100 (Vanderbilt Specialized Chemistry Center, 2013).
Values without a mark were called inactive. Active and inactive are the calls of the source.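 The calls were made as follows: active = calcium response above 60% of the acetylcholine maximum at human M5, as a positive modulator; inactive = the rest.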

Molecular target: Muscarinic acetylcholine receptor M5 (Homo sapiens) (UniProt P08912)
Experiment: potentiators of ACh response at human M5 – cell-based, single concentration, CHO-K1 hM5, calcium flux (AID 743100)
Details: CHO-K1 hM5, Fluo-4 calcium flux, ACh EC20, hits give high values; at 10 µM unless noted

Muscarinic acetylcholine receptor M5 (Homo sapiens), sequence (P08912 whole entry, looked up): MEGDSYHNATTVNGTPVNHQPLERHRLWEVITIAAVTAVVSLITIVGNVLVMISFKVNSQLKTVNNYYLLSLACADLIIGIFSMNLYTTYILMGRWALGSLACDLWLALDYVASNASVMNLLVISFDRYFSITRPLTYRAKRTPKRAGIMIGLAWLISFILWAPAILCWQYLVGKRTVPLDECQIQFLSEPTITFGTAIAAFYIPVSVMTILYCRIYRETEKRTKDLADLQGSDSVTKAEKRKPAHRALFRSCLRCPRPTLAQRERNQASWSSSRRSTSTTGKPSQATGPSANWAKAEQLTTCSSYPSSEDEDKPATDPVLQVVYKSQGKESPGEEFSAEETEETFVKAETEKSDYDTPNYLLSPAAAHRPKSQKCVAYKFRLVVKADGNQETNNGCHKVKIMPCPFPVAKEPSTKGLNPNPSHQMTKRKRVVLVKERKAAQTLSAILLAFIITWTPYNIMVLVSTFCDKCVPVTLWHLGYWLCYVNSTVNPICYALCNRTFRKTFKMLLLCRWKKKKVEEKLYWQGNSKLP

| SMILES | % ACh max response |
| --- | --- |
| O=C(NCc1ccccc1)C1(Cc2ccccc2)CCN(S(=O)(=O)c2ccc3occc3c2)CC1 | 20.1% |
| [2H]C([2H])(C)N(C(=O)C1CCN(S(=O)(=O)c2ccc3cn[nH]c3c2)CC1)[C@H](C)c1ccccc1 | 94.6% (active) |
| COc1ccc(S(=O)(=O)N2CCC(C(=O)N3CCCC3c3ccccc3)CC2)cc1 (stereo not drawn) | 25.6% [at 30 µM] |
| CCN(Cc1cc(F)ccc1F)C(=O)C1CCN(S(=O)(=O)c2ccc3cn[nH]c3c2)CC1 | 57.2% |
| CCN(Cc1ccccc1)C(=O)C1CCN(S(=O)(=O)c2ccc(C(F)(F)F)nc2)CC1 | 56.9% [at 30 µM] |
| CCN(Cc1ccccc1)C(=O)C1CCN(S(=O)(=O)c2ccc(OC(F)(F)F)cc2)CC1 | 71.7% [at 30 µM] (active) |
| CCN([C@H](C)c1ccccc1)S(=O)(=O)C1CCN(S(=O)(=O)c2ccc3[nH]ncc3c2)CC1 | 18.7% |
| CCN(Cc1ccccc1C(F)(F)F)C(=O)C1(F)CCN(S(=O)(=O)c2ccc3[nH]ncc3c2)CC1 | 75.9% (active) |
| CCN(Cc1ccccc1)C(=O)C1CCN(S(=O)(=O)c2cccc(OC(F)F)c2)CC1 | 70.2% [at 30 µM] (active) |
| CCN(C(=O)C1CCN(S(=O)(=O)c2ccc3c(c2)CCC3)CC1)[C@H](C)c1ccccc1 | 91.5% (active) |
| CCN(Cc1ccccc1)C(=O)C1CCN(S(=O)(=O)c2ccc3[nH]ncc3c2)CC1 | 84.3% [at 30 µM] (active) |
| CCN(Cc1ccccc1)C(=O)C1CCN(S(=O)(=O)Cc2ccc(Br)cc2)CC1 | 26.2% [at 30 µM] |
| CCN(Cc1ccccc1)C(=O)C1CCN(C(=O)c2ccc(OC)cc2)CC1 | 25.5% [at 30 µM] |
| CCN(Cc1ccccc1)C(=O)C1CCN(S(=O)(=O)c2ccc3occc3c2)CC1 | 82.1% [at 30 µM] (active) |
| CCN(Cc1ccccc1)C(=O)C1CCN(S(=O)(=O)c2cccc3c2OCCO3)CC1 | 48% [at 30 µM] |
| CCN(Cc1ccccc1)C(=O)C1CCN(S(=O)(=O)c2ccc(C)cc2)CC1 | 73.7% [at 30 µM] (active) |
| CCN(Cc1ccc(SC)cc1)C(=O)C1CCN(S(=O)(=O)c2ccc3cn[nH]c3c2)CC1 | 14% |

| SMILES | % ACh max response |
| --- | --- |
| CCN(Cc1ccccc1)C(=O)C1CCN(S(=O)(=O)c2ccc(OC)c(OC)c2)CC1 | 56% [at 30 µM] |
| CCN(Cc1ccccc1)C(=O)C1CCN(S(=O)(=O)c2ccccc2OC)CC1 | 28.1% [at 30 µM] |
| CCN(Cc1cccc(Cl)c1)C(=O)C1CCN(S(=O)(=O)c2ccc3cn[nH]c3c2)CC1 | 73.9% (active) |
| CCN(Cc1ccccc1)C(=O)C1CCN(S(=O)(=O)Cc2ccccc2Br)CC1 | 5.25% [at 30 µM] |
| CCN(Cc1ccc(F)cc1)C(=O)C1CCN(S(=O)(=O)c2ccc3cn[nH]c3c2)CC1 | 52.1% |
| CCN(Cc1ccccc1)C(=O)C1CCN(S(=O)(=O)c2ccccc2F)CC1 | 38.4% [at 30 µM] |
| CCc1ccc(S(=O)(=O)N2CCC(C(=O)N(CC)Cc3ccccc3)CC2)cc1 | 64.3% [at 30 µM] (active) |
| CCN(Cc1cccc(C#N)c1)C(=O)C1CCN(S(=O)(=O)c2ccc3cn[nH]c3c2)CC1 | 46.2% |
| CCN(Cc1ccccc1)C(=O)C1CCN(S(=O)(=O)c2ccc(C(C)=O)cc2)CC1 | 58.4% [at 30 µM] |
| CCN(Cc1ccc(C#N)cc1)C(=O)C1CCN(S(=O)(=O)c2ccc3cn[nH]c3c2)CC1 | 8.37% |
| CCN([C@H](C)c1ccccc1)S(=O)(=O)C1CCN(S(=O)(=O)c2ccc3occc3c2)CC1 | 14.6% |
| CCN(Cc1ccccc1)C(=O)C1CCN(S(=O)(=O)c2ccc3cn(C)nc3c2)CC1 | 64.9% (active) |
| CCN(Cc1ccccc1)C(=O)C1CCN(S(=O)(=O)Cc2cccc(C(F)(F)F)c2)CC1 | 25.5% [at 30 µM] |
| CCN(Cc1ccccc1)C(=O)C1CCN(S(=O)(=O)c2ccc3cn[nH]c3c2)CC1 | 83.1% [at 30 µM] (active) |
| CCN(Cc1cccc(OC)c1)C(=O)C1CCN(S(=O)(=O)c2ccc3cn[nH]c3c2)CC1 | 74.2% (active) |
| CCN(Cc1ccccc1)C(=O)C1CCN(S(=O)(=O)c2ccccn2)CC1 | 36.4% |
